The values below come from PubChem BioAssay (NCATS).

SMILES strings stand for the structures. Inconclusive results are not listed. Where a call stands in place of a potency, no number is given. Values without a mark were called inactive. Activity calls are given as the source filed them. The call rests on the fitted dose curve; in most records, active means well fitted cell-killing curve with a large enough effect; inconclusive means small, poorly fitted or top-dose-only effect, or effect the other way; inactive means flat fitted curve, though single readings scatter.

In one test the test system is Tov-21-G. In words: Primary qHTS to identify gynecologic anti-cancer compounds using libraries of approved drugs and bioactive compounds (AID 1345084). Further: nearly all actives have a fitted effect of over 55% in size. To be noted: Gynecologic cancer cell panel viability, ATPlite luminescence, 48 h; series mostly up to 57.5 µM. Put shortly: (§1)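 Five-point cytotoxicity, 48 h drug exposure at 37 C, 5% CO2, on cells seeded 16 h beforehand. ATP content read by ATPlite luminescence.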
A general note: qHTS replaces the single test concentration by a dilution series.
`O=C(/C=C/c1ccccc1)O[C@@H]1[C@@H](CO)O[C@@](CO)(O[C@H]2O[C@H](CO)[C@@H](O)[C@H](O)[C@H]2O)[C@H]1O`: the Potency result is “inactive”.

Consider `COc1cc(C(=O)OCC2=CCC3C(C(=O)O)=COC(O[C@@H]4O[C@H](CO)[C@@H](O)[C@H](O)[C@H]4O)C23)ccc1O` (stereo partly drawn), for which the Potency entry is “inactive”.

Consider `COc1cc2c(cc1OC)N1C(=O)C[C@@]34C=CC[N@+]5([O-])CC[C@H]2[C@H](CC3)[C@@]145`, for which the Potency entry was “inactive”.

`COc1cc(C(CO)CO[C@@H]2O[C@H](CO)[C@@H](O)[C@H](O)[C@H]2O)ccc1O` (stereo partly drawn): the Potency result is “inactive”.

Regarding `CC(=O)NC(C(=O)OC1CCC(C)(C)C2CC=C3C(=O)OCC3C12C)C(C)C` (stereo not drawn), the Potency result is “inactive”.

On to `COc1ccc(/C=C/C(N)=O)cc1OC`, for which the Potency result is “inactive”.

For `Cc1oc(S(=O)(=O)N2CCCCC2)cc1NC(=O)Nc1ccccc1`, the Potency result was “inactive”.

`CC(=O)[C@@H]1C[C@H](C(C)(C)O[C@@H]2O[C@H](CO)[C@@H](O)[C@H](O)[C@H]2O)CC[C@@]2(CO)OC(=O)C[C@@H]12`: the Potency entry was “inactive”.

For `O=C(O)c1cc(C(F)(F)F)ccc1N1CC[C@H](OCc2ccccn2)C1`, the Potency result was “inactive”.

As for `C=C1CCC2C(C)(C(=O)O)CCCC2(C)C1CC/C(C)=C\CO` (stereo not drawn), the Potency entry is “inactive”.

On to `CC(C)c1ccc2c(c1)C(O)CC1C(C)(C(=O)O)CCCC21C` (stereo not drawn), for which the Potency result was “inactive”.

Consider `O=C(O)CC1CCC(c2ccc(-c3ccc(Nc4ccc(C(F)(F)F)nc4)cn3)cc2)CC1` (stereo not drawn), for which the Potency result was “inactive”.

`COCC1OC(OC(C)(C)C2CCC3(C)C=C(C4CCC5C4(C)CC(O)C4OC(C(C)(C)O)CCC45C)CCC3O2)C(NC(C)=O)C(O)C1O` (stereo not drawn): the Potency result is “inactive”.

Take `CC(C)CC(=O)OC[C@@]1(O)C[C@@]23CC[C@H]4[C@@](C)(CCC[C@@]4(C)C(=O)O)[C@@H]2CC[C@@H]1C3`: the Potency result is “inactive”.

A further test has as its system Tov112D. The description is as above. To be noted: Gynecologic cancer cell panel viability, ATPlite luminescence, 48 h; series mostly up to 57.5 µM. Put shortly: as §1
`CCCC1=CC2=C(CO1)C(=O)C(C)(O)C(OC(=O)c1c(C)cc(OC)cc1O)C2` (stereo not drawn): the Potency entry was “inactive”.

As for `CCOc1ccc(-c2nn3ncccc3c2-c2ccc(S(C)(=O)=O)cc2)cc1`, the Potency entry is “inactive”.

Regarding `CC1(C)[C@H]2C[C@H](C/C=C\CCCC(=O)O)[C@@H](NC(=O)c3csc4ccc(O)cc34)[C@@H]1C2`, the Potency entry was “inactive”.

Consider `O=C(Cc1ccc(Cl)cc1)Nc1cnccc1C(=O)O`, for which the Potency entry was “inactive”.

For the compound `C[C@@H]1O[C@@H](O[C@H]2[C@H](Oc3cc(O)c(C(=O)CCc4ccc(O)cc4)c(O)c3)O[C@H](CO)[C@@H](O)[C@@H]2O)[C@H](O)[C@H](O)[C@H]1O`, the Potency result was “inactive”.

In the case of `O=C1C(Cl)=C(N2CCOCC2)C(=O)N1c1ccc(Cl)c(Cl)c1`, the Potency entry was “inactive”.

For `C[C@@H]1O[C@@H](OC2C(O[C@H]3[C@H](O[C@H]4CC[C@@]5(C)C(CC[C@]6(C)C5CC=C5C7CC(C)(C)CC(O)[C@]7(C)CC[C@]56C)C4(C)C)O[C@H](C(=O)O)[C@@H](O)[C@@H]3O)OC(CO)C(O)C2O)[C@H](O)[C@H](O)[C@H]1O` (stereo partly drawn), the activity change, negative = cytotoxicity is 11.6% [at 11.6 µM].

With `CCC(C)/C=C(C)/C=C/C1=CC2=C(Cl)C(=O)C(C)(OC(C)=O)C(=O)C2=CN1C(CC(=O)O)C(=O)O` (stereo not drawn), the Potency entry was “inactive”.

With `C/C=C(\C)C(=O)OC[C@H]1O[C@@H](O[C@H]2[C@@H](O[C@H]3O[C@H](COC(=O)/C(C)=C/C)[C@@H](O)[C@H](O)[C@H]3O[C@@H]3O[C@H](CO)[C@@H](O)[C@H](OC(=O)/C(C)=C/C)[C@H]3O)O[C@H](COC(=O)/C(C)=C/C)[C@@H](O)[C@@H]2O)[C@H](O)[C@@H](O)[C@@H]1O`, the activity change, negative = cytotoxicity was 2.79% [at 11.6 µM].

For `COc1cc(C)c(C(=O)O[C@@H]2[C@H](O)[C@@H](CO)O[C@H]2n2ccc(=O)[nH]c2=O)c(OC)c1`, the Potency entry is “inactive”.

Turning to `C=C[C@H]1[C@H](O[C@@H]2O[C@H](CO)[C@@H](O)[C@H](O)[C@H]2O)OC=C(C(=O)OC)[C@H]1CCO`, the Potency entry was “inactive”.

Regarding `COc1cc(CCCO)ccc1O[C@@H]1O[C@H](CO)[C@@H](O)[C@H](O)[C@H]1O`, the Potency result was “inactive”.

On to `CC[C@H](C)[C@H](NC(=O)[C@H](Cc1ccc(O)cc1)NC(=O)[C@@H](N)C(C)C)C(=O)N[C@@H](Cc1cnc[nH]1)C(=O)N1CCC[C@H]1C(=O)N[C@@H](Cc1ccccc1)C(=O)O`, for which the activity change, negative = cytotoxicity was 12.4% [at 6.55 µM].

As for `CC(C)(O)C(O)C(=O)OCc1ccc(O[C@@H]2O[C@H](CO)[C@@H](O)[C@H](O)[C@H]2O)cc1` (stereo partly drawn), the Potency entry is “inactive”.

Regarding `C=Cc1ccc(O[C@@H]2O[C@H](CO[C@@H]3O[C@@H](C)[C@H](O)[C@@H](O)[C@H]3O)[C@@H](O)[C@H](O)[C@H]2O)cc1`, the Potency result is “inactive”.

On to `COc1ccc(-n2c(SCC#N)nc3sc4c(c3c2=O)CCCC4)cc1`, for which the Potency entry was “inactive”.

`O=C(CC1CC(c2ccc(F)cc2F)=NO1)N1CCOCC1` (stereo not drawn): the Potency entry was “inactive”.

For the compound `CC(C)=C1CC2[C@](C)(CC[C@@H](OC(=O)C3(C)OC3C)[C@@]2(C)O)CC1=O` (stereo partly drawn), the Potency result is “inactive”.

For the compound `COc1cc(/C=C/C(=O)O[C@H]2[C@H](O)[C@@H](CO)O[C@@]2(CO)O[C@H]2O[C@H](CO)[C@@H](O)[C@H](O)[C@H]2O)cc(OC)c1O`, the Potency result is “inactive”.

With `CC(=O)OC(C)(C)/C=C/C(=O)[C@](C)(O)C1[C@H](O)C[C@@]2(C)[C@@H]3CC=C4[C@@H](C[C@H](O[C@@H]5O[C@H](CO)[C@@H](O)[C@H](O)[C@H]5O)C(=O)C4(C)C)[C@]3(C)C(=O)C[C@]12C` (stereo partly drawn), the Potency entry is “inactive”.

Consider `CC(C)C(NC(=O)c1ccc(O)cc1)C(=O)N1CCCC1C(=O)Nc1c(O)cccc1C(=O)O` (stereo not drawn), for which the Potency entry was “inactive”.

Turning to `O=C(OC[C@H]1O[C@@H](Oc2ccccc2COC(=O)C2(O)C=CCCC2O)[C@H](O)[C@@H](O)[C@@H]1O)c1ccccc1` (stereo partly drawn), the Potency entry is “inactive”.

Take `COc1cc(/C=C/C(=O)O)ccc1O[C@@H]1O[C@H](CO)[C@@H](O)[C@H](O)[C@H]1O[C@@H]1OC[C@](O)(CO)[C@H]1O`: the Potency result was “inactive”.

Regarding `CC1C(O)C(O)C2C(C(=O)OCCc3ccc(O)cc3)=COC(O[C@@H]3O[C@H](CO)[C@@H](O)[C@H](O)[C@H]3O)C12` (stereo partly drawn), the Potency entry was “inactive”.

Regarding `CC1OC(OC2C(OC(=O)[C@]34CCC(C)(C)C[C@H]3C3=CCC5[C@@]6(C)CC[C@H](OC7OC(C(=O)O)C(O)C(O)C7O)C(C)(C)C6CC[C@@]5(C)[C@]3(C)CC4O)OC(CO)C2O)C(O)C(O)C1OC1OCC(O)C(O)C1O` (stereo partly drawn), the activity change, negative = cytotoxicity was -3.39% [at 11.6 µM].

As to `O=C(/C=C/c1ccccc1)O[C@@H]1[C@@H](CO)O[C@@](CO)(O[C@H]2O[C@H](CO)[C@@H](O)[C@H](O)[C@H]2O)[C@H]1O`, the Potency entry is “inactive”.

For `COc1cc(C(=O)OCC2=CCC3C(C(=O)O)=COC(O[C@@H]4O[C@H](CO)[C@@H](O)[C@H](O)[C@H]4O)C23)ccc1O` (stereo partly drawn), the Potency entry is “inactive”.

As to `COc1cc2c(cc1OC)N1C(=O)C[C@@]34C=CC[N@+]5([O-])CC[C@H]2[C@H](CC3)[C@@]145`, the Potency entry is “inactive”.

For `COc1cc(C(CO)CO[C@@H]2O[C@H](CO)[C@@H](O)[C@H](O)[C@H]2O)ccc1O` (stereo partly drawn), the Potency result is “inactive”.

As for `CC(=O)NC(C(=O)OC1CCC(C)(C)C2CC=C3C(=O)OCC3C12C)C(C)C` (stereo not drawn), the Potency entry was “inactive”.

For the compound `COc1ccc(/C=C/C(N)=O)cc1OC`, the Potency result is “inactive”.

With `Cc1oc(S(=O)(=O)N2CCCCC2)cc1NC(=O)Nc1ccccc1`, the Potency entry is “inactive”.

Consider `CC(=O)[C@@H]1C[C@H](C(C)(C)O[C@@H]2O[C@H](CO)[C@@H](O)[C@H](O)[C@H]2O)CC[C@@]2(CO)OC(=O)C[C@@H]12`, for which the Potency entry is “inactive”.

Take `O=C(O)c1cc(C(F)(F)F)ccc1N1CC[C@H](OCc2ccccn2)C1`: the Potency result is “inactive”.

On to `C=C1CCC2C(C)(C(=O)O)CCCC2(C)C1CC/C(C)=C\CO` (stereo not drawn), for which the Potency result was “inactive”.

For `CC(C)c1ccc2c(c1)C(O)CC1C(C)(C(=O)O)CCCC21C` (stereo not drawn), the Potency entry was “inactive”.

As to `O=C(O)CC1CCC(c2ccc(-c3ccc(Nc4ccc(C(F)(F)F)nc4)cn3)cc2)CC1` (stereo not drawn), the Potency entry was “inactive”.

In the case of `COCC1OC(OC(C)(C)C2CCC3(C)C=C(C4CCC5C4(C)CC(O)C4OC(C(C)(C)O)CCC45C)CCC3O2)C(NC(C)=O)C(O)C1O` (stereo not drawn), the Potency entry is “inactive”.

For the compound `CC(C)CC(=O)OC[C@@]1(O)C[C@@]23CC[C@H]4[C@@](C)(CCC[C@@]4(C)C(=O)O)[C@@H]2CC[C@@H]1C3`, the Potency entry was “inactive”.
